Compound activity: PubChem BioAssay, several laboratories
HMGR II inh: E. faecalis class II HMG-CoA reductase inhibition | 190,000 compounds, 0.41% hits | AID 1066 | purified E. faecalis HMGR, NADPH absorbance 340 nm kinetic | inhibition, % at 10 µM;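 active = inhibition above a set limit, the median over all tested compounds plus 3 SD, cut at about 9.5% in these data; inconclusive = no clear call, values can overlap the other calls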;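 note: enzyme runs in reverse so mevalonate oxidation gives rising NADPH absorbance; 0% = complete reaction with DMSO and 100% = background rate lacking mevalonate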
PABP polyA inh: PABP-poly(A) binding inhibition; PABP-poly(A) RNA binding, fluorescence polarization; P11940; AID 2014; calls only at 35 µM; 290,000 compounds, 1% hits;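 note: calls also rest on retests at 20 µM and on dose response follow-up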
MLLE-PAM2 inh: blocks PAM2 peptide binding to the PABP1 MLLE domain; P11940; GST-MLLE / FITC-PAM2 fluorescence polarization; inhibition, % at 20 µM; 360,000 compounds, 0.36% hits; AID 588489; in the data active = inhibition above about 35%, passing the limit was not always enough;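 note: plate controls were DMSO wells with GST-MLLE for no effect and wells lacking GST-MLLE protein for full effect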
PHOSPHO1 inh: PHOSPHO1 (human) inhibition. inhibition, % at 13.3 µM. recombinant PHOSPHO1, absorbance phosphatase assay. 290,000 compounds, 1.1% hits. Q8TCT1. AID 1565; in the data active = inhibition above about 60%
Target sequence (Q8TCT1 whole entry, looked up): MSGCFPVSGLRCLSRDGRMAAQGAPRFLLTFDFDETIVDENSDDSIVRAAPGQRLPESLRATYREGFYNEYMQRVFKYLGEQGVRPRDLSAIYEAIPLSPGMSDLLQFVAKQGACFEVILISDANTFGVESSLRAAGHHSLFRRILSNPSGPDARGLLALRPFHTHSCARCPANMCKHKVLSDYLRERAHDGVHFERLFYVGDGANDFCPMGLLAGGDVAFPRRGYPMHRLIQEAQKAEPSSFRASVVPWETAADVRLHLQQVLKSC
eIF4H inh: inhibitors of RNA binding by human eIF4H; Q15056; eIF4H fluorescence polarization binding assay; inhibition, % at 35 µM; 290,000 compounds, 0.94% hits;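 note: calls also rest on retests at 20 µM and on dose response follow-up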
* marks the source's active call; other numbers are inactive results; i = inactive; ? = inconclusive; nt = no result given; + = active, no number. The list is not random: actives were taken first. Their share in the collection is about 2.4%. Unless noted, the rule behind the calls is not given here.

SMILES	HMGR II inh	PABP polyA inh	MLLE-PAM2 inh	PHOSPHO1 inh	eIF4H inh
COc1ccc(S(=O)NC2CCCCC2)c(OC)c1C (configuration not stated)	1	i	3	87*	-6
O=C(Nc1ccc(N2CCOCC2)cc1)c1ccc(Cl)c(S(=O)(=O)N2CCCCC2)c1	nt	nt	4	nt	nt
Cc1cc(=O)c2cccc(Br)c2[nH]1	12*	i	3	-3	0
CC(C)CN(C(=O)COC(=O)CNC(=O)c1ccccc1F)C1CCS(=O)(=O)C1 (configuration not stated)	0	+	2	44	0
CC(C)Sc1nc2c(c(=O)[nH]c(=O)n2C)n1Cc1ccc(Cl)cc1	-5	i	-120	84*	-2
Cc1c(CC(=O)NCCCC(=O)O)c(=O)oc2cc3occ(-c4ccccc4)c3cc12	nt	i	3	31	-3
CC(C)(C)NC(=O)Cn1nnc(-c2cccs2)n1	-4	+	12	-24	65*
Cc1cccc(N=C2NC(=O)/C(=C/c3cccn3C)S2)c1C	nt	i	-62	0	6
CC1CCN(C(=O)CSc2nncn2C)CC1	-2	i	2	28	0
O=C(CN1C(=O)NC(Cc2ccccc2)C1=O)Nc1ccccc1F (configuration not stated)	nt	nt	11	nt	nt
CC1=CC(C)C2(COC(c3ccc[n+](C)c3)OC2)C(C)C1 (configuration not stated)	-7	+	-134	-5	-2
Cc1ccc(S(=O)(=O)NCCCNS(=O)(=O)c2ccccc2[N+](=O)[O-])cc1	nt	i	1	25	50
O=C(O)CCC(=O)Nc1cc(C(F)(F)F)cc(C(F)(F)F)c1	nt	i	1	46	-2
NC(=O)c1nsc(C(=O)N(c2cccc(F)c2)C(C(=O)NC2CCCC2)c2ccc(O)cc2)c1N (configuration not stated)	nt	i	-11	4	-5
Cc1cccc(/N=C/c2c(O)cc(C)oc2=O)n1	5	+	-12	38	78*
O=C(Nc1cccc(N=Cc2cc(Br)cc(Br)c2O)c1)c1ccco1	-5	+	-8	1	?
CCOC(=O)CNC(=O)C1CCC(CNS(=O)(=O)c2cccc3nsnc23)CC1 (configuration not stated)	nt	i	-1	65*	5
CC1CC(C)CN(C(CCc2ccccc2)C(=O)NC2CCCCC2)C1 (configuration not stated)	nt	nt	2	nt	nt
CCOC(=O)C1CSc2[nH]c(=O)sc2C1c1ccccc1 (configuration not stated)	2	i	30	93*	0
C=CCN1C(=O)C(CC(=O)NCC)SC1=Nc1ccccc1OC (configuration not stated)	nt	i	3	nt	-8
C=CCn1c(N)c(C(=O)NCCC2=CCCCC2)sc1=S	2	i	32	77*	-7
CN(C)c1ccc(C(=O)N2CCN(C(=O)C3CCCO3)CC2)cc1 (configuration not stated)	nt	nt	5	nt	nt
O=C1CC(c2ccco2)CC(O)=C1C=Nc1cc(Cl)cc(Cl)c1 (configuration not stated)	2	i	14	31	54
COc1ccccc1C(=O)C1CCCN(C(=O)c2snnc2C)C1 (configuration not stated)	0	i	2	11	-4
COCCNc1nc(-c2cc(F)ccc2C)c2sc(-c3ccccc3)cc2n1	nt	nt	-13	nt	nt
SMILES	HMGR II inh	PABP polyA inh	MLLE-PAM2 inh	PHOSPHO1 inh	eIF4H inh
Nc1ccc(S(=O)(=O)Nc2nc3ccccc3o2)cc1	nt	+	11	30	55*
Cc1cc2ccccc2n1CCNC(=O)C1CCCC1	-2	+	24	42	?
CCn1c(SCC(=O)c2ccc3c(c2)OCCO3)nnc1-c1ccco1	-7	i	9	4	-10
O=C(Nc1nnc(-c2ccco2)s1)c1ccccc1	-1	i	9	74*	48
Nc1nc(-c2ccc(-n3nncc3-c3ccco3)cc2)cs1	nt	i	nt	11	2
Cc1ccc(N2C(=S)NC3c4cc(Cl)ccc4OC2(C)C3C(=O)N(C)C)cc1 (configuration not stated)	-9	i	44*	-1	-1
COc1cc(CN2C[C@@H](CO)O[C@@H](n3cnc4c(NC5CCC5)ncnc43)C2)cc(OC)c1OC	nt	nt	7	nt	nt
Cc1c(/C(O)=C2/C(=O)C(=O)N(CCN3CCOCC3)C2c2ccccn2)cnn1-c1ccccc1 (configuration not stated)	-3	i	7	60*	47
COc1cccc(-c2nnc(SCC(=O)NCc3ccc4c(c3)OCO4)n2Cc2ccco2)c1	-5	i	-90	76*	-5
Cc1cc(NC(=O)CC#N)n(-c2ccccc2)n1	-3	i	8	20	78*
Cc1ccc2[nH]cc(CCNC(=O)c3cccs3)c2c1	nt	i	5	-38	10
Cc1ccc2c(c1)C(c1ccccc1)N(C(=O)c1ccc(Br)cc1)CC(=O)N2 (configuration not stated)	nt	i	-10	24	-6
O=c1cc(-c2ccccc2)nc(SCc2ccc(F)cc2)[nH]1	-2	i	-5	-7	+
Cc1nnc(SCC(=O)NCc2ccco2)[nH]c1=O	-2	+	13	32	57*
CCCCCc1ccc(CC(=O)Nn2c(C)nc3ccccc3c2=O)cc1	0	i	-5	4	-7
Cc1ccc(NC(=O)CN2C(=O)NC(Cc3ccccc3)C2=O)c(Br)c1 (configuration not stated)	10*	i	6	17	-11
O=C(NCCCn1ccnc1)c1ccc(-c2cccc(C(F)(F)F)c2)o1	nt	nt	-3	nt	nt
CCOC(=O)CSC1=N/C(=C\c2cc(OC)c(OC)c(OC)c2)C(=O)N1C	-5	i	42*	3	-2
CC(=O)N1CCc2cc(S(=O)(=O)N3CCCCCC3)ccc21	nt	i	5	28	0
Nc1nonc1-n1nnc(C(=O)N/N=C/c2cc(Br)cs2)c1-c1ccccc1	nt	i	18	24	2
COc1ccc(CNC(=O)COC(=O)/C=C/c2cccc(Cl)c2)cc1	nt	nt	-1	nt	nt
Cc1cccc(NC(=O)C2CC(=O)n3cnnc3S2)c1 (configuration not stated)	-4	i	26	95*	-14
C=CCn1c(C)cc(C(=O)CSc2nnc3c(Cl)cc(Cl)cn23)c1C	-3	i	-15	62*	-10
Cc1cc(C(=O)COC(=O)c2ccc(O)cc2)c(C)n1Cc1ccco1	-1	+	-15	-24	74*
CCOC(=O)N1CCN(C2CCCN(C(=O)c3cccc(N(C)C)c3)C2)CC1 (configuration not stated)	nt	i	-3	19	-6
Cc1ccc(NC(=O)N2CCN(C(=O)C3CCCO3)CC2)cc1 (configuration not stated)	nt	i	3	22	-13
Cc1c(N)cc(N)cc1C(=O)O	nt	+	0	9	83*
CSc1nnc(NC(=O)CCc2ccccc2)s1	-6	i	-98	82*	1
Cc1ccc(-n2c(Cc3cccn3C)nnc2SCC(N)=O)cc1	-2	i	-10	21	2
O=C(O)c1ccccc1NC(=S)NC(=O)c1cccc2ccccc12	1	i	31	34	7
